Among the test systems are SK-MEL-2 melanoma; EKVX NSCLC; SN12C renal; UO-31 renal; TK-10 renal; ACHN renal; CAKI-1 renal; A498 renal; CCRF-CEM leukemia; MOLT-4 leukemia; SR leukemia; RPMI-8226 leukemia; OVCAR-8 ovarian; OVCAR-5 ovarian; OVCAR-4 ovarian; SK-OV-3 ovarian; IGROV1 ovarian; OVCAR-3 ovarian; HS 578T breast; NCI/ADR-RES ovarian.
What all share (assay): NCI-60 one-dose screen, 48 h (100 = growth as untreated, 0 = no growth, -100 = all killed)
Common to all, as to conditions: 10 µM unless noted

This is part of a sample that, as a whole, favours compounds with a hit. Of some 83,000 tested, about 20% had one in any assay.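 A percent growth of 40 corresponds to 60% growth inhibition; 0 means no net growth; -100 means all cells died. Active threshold: below 10.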 Unmarked numbers belong to inactive results. The source made the active and inactive calls.

Regarding `CCN1CCN(Cc2ccc(C(=O)Nc3cccc(Nc4ccc5c(OC)cccc5n4)c3)cc2C(F)(F)F)CC1`, the growth in the experiment with SK-MEL-2 melanoma was -76% (active); in the experiment on EKVX NSCLC it was -95.7% (active); with SN12C renal it was -90.5% (active); in the experiment on UO-31 renal it was -85.8% (active); in the experiment with TK-10 renal, -86.2% (active); in the experiment on ACHN renal it was -100% (active). The growth is -98.3% (active) in the experiment with CAKI-1 renal; -88.8% (active) in the experiment with A498 renal; -30.5% (active) in the experiment on CCRF-CEM leukemia; -45.4% (active) with MOLT-4 leukemia; -35.1% (active) in the experiment with SR leukemia; -34.8% (active) in the experiment with RPMI-8226 leukemia. Besides, the growth with OVCAR-8 ovarian is -66.1% (active); in the experiment with OVCAR-5 ovarian it was -91.9% (active); with OVCAR-4 ovarian it was -53.1% (active); with SK-OV-3 ovarian, -8.33% (active); in the experiment with IGROV1 ovarian it was -83.6% (active); in the experiment on OVCAR-3 ovarian it was 4.54% (active). Also, the growth with HS 578T breast is -16.4% (active); in the experiment with NCI/ADR-RES ovarian, -81% (active).

For the compound `C[C@@H](Nc1c(C#N)cnc2ccc(-c3cnc4[nH]ncc4c3)cc12)c1ccccc1`, the growth with SK-MEL-2 melanoma was -24.8% (active); in the experiment with EKVX NSCLC, -31.9% (active); in the experiment on SN12C renal it was 11.3%; in the experiment on UO-31 renal, 8.19% (active); in the experiment on TK-10 renal, -6.48% (active); in the experiment with ACHN renal, 4.37% (active). The growth in the experiment with CAKI-1 renal is 4.1% (active); in the experiment with A498 renal, -40.2% (active); in the experiment on CCRF-CEM leukemia it was 0.263% (active); in the experiment with MOLT-4 leukemia it was -34.5% (active); in the experiment with SR leukemia, -8.05% (active); in the experiment with RPMI-8226 leukemia, -1.82% (active). The growth is 24.4% in the experiment on OVCAR-8 ovarian; 15.2% in the experiment with OVCAR-5 ovarian; 36.9% in the experiment on OVCAR-4 ovarian; 19.5% with SK-OV-3 ovarian; -60.6% (active) in the experiment on IGROV1 ovarian; 3.49% (active) in the experiment on OVCAR-3 ovarian. Moreover, the growth in the experiment with HS 578T breast is -19.5% (active); in the experiment with NCI/ADR-RES ovarian, 17.7%.

For `Nc1ccc(-c2ccc3ncnc(N4CCc5cc(F)c(Cl)cc54)c3c2)cn1`, the growth was 29% with SK-MEL-2 melanoma; -29.2% (active) with EKVX NSCLC; 19.2% in the experiment with SN12C renal; 3.05% (active) with UO-31 renal; -7.15% (active) in the experiment on TK-10 renal; 8.96% (active) in the experiment on ACHN renal. Also, the growth in the experiment with CAKI-1 renal was 5.25% (active); in the experiment with A498 renal it was -13.2% (active); in the experiment with CCRF-CEM leukemia it was 10.6%; in the experiment on MOLT-4 leukemia, 1.81% (active); in the experiment on SR leukemia, 0.174% (active); in the experiment on RPMI-8226 leukemia, 6.22% (active). Besides, the growth was 42.5% with OVCAR-8 ovarian; 20.6% in the experiment with OVCAR-5 ovarian; 34.6% in the experiment with OVCAR-4 ovarian; 1.92% (active) in the experiment with SK-OV-3 ovarian; -46% (active) in the experiment with IGROV1 ovarian; 4.61% (active) in the experiment on OVCAR-3 ovarian. For the same compound, the growth with HS 578T breast was -15.8% (active); in the experiment on NCI/ADR-RES ovarian, 30%.

Take `O=C(Cn1c(/C=C/c2ccc([N+](=O)[O-])cc2)nc2ccccc2c1=O)Nc1ccccc1`: the growth in the experiment on SK-MEL-2 melanoma was 74.7%; in the experiment with EKVX NSCLC, 79.9%; in the experiment with SN12C renal, 61.6%; in the experiment on UO-31 renal, 90.4%; with TK-10 renal it was 95.3%; in the experiment on ACHN renal, 47.8%. The growth in the experiment on CAKI-1 renal is 57.3%; in the experiment with A498 renal, 143%; with CCRF-CEM leukemia, 101%; in the experiment with MOLT-4 leukemia, 107%; in the experiment with SR leukemia, 88.1%; in the experiment with RPMI-8226 leukemia it was 93.8%. In addition, the growth was 65.8% with OVCAR-8 ovarian; 80% in the experiment with OVCAR-5 ovarian; 56.8% with OVCAR-4 ovarian; 71.9% in the experiment on SK-OV-3 ovarian; 74.6% with IGROV1 ovarian; 81.4% with OVCAR-3 ovarian. Besides, the results for the growth with HS 578T breast and in the experiment on NCI/ADR-RES ovarian were 54.2% and 54%, respectively.

`COC(=O)CSC1=C(C)C(=O)C(OC)=C(OC)C1=O`: the growth in the experiment on SK-MEL-2 melanoma is 103%; in the experiment with EKVX NSCLC, 91%; in the experiment on SN12C renal it was 96.2%; with UO-31 renal, 80.7%; with TK-10 renal, 106%; in the experiment with ACHN renal, 96.4%. In addition, the growth was 77.4% in the experiment with CAKI-1 renal; 90.4% with A498 renal; 25% in the experiment with CCRF-CEM leukemia; 17.5% with MOLT-4 leukemia; 57% in the experiment on SR leukemia; 65.6% in the experiment on RPMI-8226 leukemia. Also, the growth is 92.2% with OVCAR-8 ovarian; 110% in the experiment with OVCAR-5 ovarian; 94.2% in the experiment on OVCAR-4 ovarian; 100% with SK-OV-3 ovarian; 106% with IGROV1 ovarian; 91.8% in the experiment on OVCAR-3 ovarian. Further, the values for the growth in the experiment on HS 578T breast and in the experiment on NCI/ADR-RES ovarian were 79.2% and 96.6%, respectively.

In the case of `O=C1/C(=C/C=C/c2ccco2)SC(=S)N1CC(=S)C1C=CS(=O)(=O)C1` (stereo not given), the growth with SK-MEL-2 melanoma is 88.1%; in the experiment on EKVX NSCLC it was 94%; in the experiment with SN12C renal it was 81.2%; in the experiment on UO-31 renal, 84.1%; with TK-10 renal it was 126%; with ACHN renal it was 100%. For the same compound, the growth was 107% in the experiment on CAKI-1 renal; 141% with A498 renal; 45.9% in the experiment with CCRF-CEM leukemia; 68.8% with MOLT-4 leukemia; 39% with SR leukemia; 63.9% with RPMI-8226 leukemia. The growth is 97.1% in the experiment with OVCAR-8 ovarian; 100% in the experiment with OVCAR-5 ovarian; 96.1% in the experiment with OVCAR-4 ovarian; 105% in the experiment on SK-OV-3 ovarian; 92.7% in the experiment on IGROV1 ovarian; 65.9% in the experiment on OVCAR-3 ovarian. Also, the growth in the experiment with HS 578T breast is 109%; with NCI/ADR-RES ovarian, 95.8%.

Turning to `Cc1[nH]nc2ccc3nc(-c4cn[nH]c4C(F)(F)F)c4c(c3c12)CCCC4`, the growth in the experiment with SK-MEL-2 melanoma is -68.2% (active); with EKVX NSCLC, -40.5% (active); in the experiment on SN12C renal, -22.4% (active); with UO-31 renal, -30.5% (active); with TK-10 renal it was -56.2% (active); in the experiment with ACHN renal, 1.85% (active). Moreover, the growth in the experiment with CAKI-1 renal was -9.8% (active); in the experiment with A498 renal, -61.1% (active); with CCRF-CEM leukemia it was -12.1% (active); in the experiment on MOLT-4 leukemia, 2.2% (active); in the experiment with SR leukemia, 16.6%; in the experiment with RPMI-8226 leukemia, 1.04% (active). Also, the growth is 4.15% (active) in the experiment with OVCAR-8 ovarian; 3.15% (active) with OVCAR-5 ovarian; 29.6% with OVCAR-4 ovarian; -54.2% (active) in the experiment with SK-OV-3 ovarian; -42.4% (active) in the experiment with IGROV1 ovarian; -15% (active) in the experiment on OVCAR-3 ovarian. Also, the results for the growth with HS 578T breast and in the experiment on NCI/ADR-RES ovarian were -28.6% (active) and 19.8%, respectively.

With `COc1ccc(-c2cc(C)nc3[nH]c(=O)sc23)cc1`, the growth is 100% with SK-MEL-2 melanoma; 89.5% with EKVX NSCLC; 43.2% with SN12C renal; 3.27% (active) with UO-31 renal; 17.1% in the experiment with TK-10 renal; 31.9% with ACHN renal. The growth in the experiment on CAKI-1 renal was 40.5%; in the experiment with A498 renal it was 6.1% (active); with CCRF-CEM leukemia, 81.5%; in the experiment with MOLT-4 leukemia, 86.8%; in the experiment on SR leukemia it was 75.5%; in the experiment with RPMI-8226 leukemia it was 69.4%. Also, the growth is 63.5% with OVCAR-8 ovarian; 80.4% with OVCAR-5 ovarian; 2.45% (active) with OVCAR-4 ovarian; 55.9% with SK-OV-3 ovarian; 62.5% in the experiment with IGROV1 ovarian; 67.1% with OVCAR-3 ovarian. Further, the growth with HS 578T breast is 48.2%; in the experiment with NCI/ADR-RES ovarian it was 62.4%.

For the origin of these results see PubChem BioAssay (NCI).
